# Out of some 420,000 compounds screened, about 64,000 (15%) were called active. Roughly 27% stayed inconclusive and do not appear here. Calls follow the shape of the dose curve; as a rule, active = well fitted inhibition curve with a large enough effect; inconclusive = small, poorly fitted or top-dose-only effect; inactive = flat fitted curve, though single readings scatter. Only a sample is shown. Entries that show only a call come without a potency.
# Assay: qHTS for Inhibitors of human tyrosyl-DNA phosphodiesterase 1 (TDP1): qHTS in cells in absence of CPT; also: nearly all actives have a fitted effect of over 55% in size
# Details: DT40 Tdp1-/- hTDP1 cells, no CPT, ATP luminescence, 48 h; activity change, negative = growth inhibition: at 46.2 µM (top of the series)
# Outline: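 Stably hTDP1-transfected Tdp1-null chicken DT40 cells were treated with library compounds minus camptothecin and grown for at least 48 hr at 37 °C, after which cellular ATP was quantified by luminescence.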
# Potency is read from the fitted curve at half-maximal effect.
row,Compound,Potency
1,COc1cc(NC(=S)N2CCCC(C)C2)cc(OC)c1OC (centres undefined),inactive
2,CC(Sc1nc(-c2ccccc2)cc(C(F)(F)F)n1)C(=O)Nc1ccc2c(c1)OCO2 (centres undefined),inactive
3,O=C(C1=C[C@H](c2ccc(C(F)(F)F)cc2)C[C@H](OCc2ccc(CO)cc2)O1)N1CCN(Cc2ccccc2)CC1,13 µM (active)
4,Cc1ccccc1NC(=O)C(C)OC(=O)CCC(=O)N(CC(C)C)c1c(N)n(CC(C)C)c(=O)[nH]c1=O (centres undefined),inactive
5,CCN(Cc1ccncc1)C(=O)CCc1ccccc1,inactive
6,Cn1c(=O)c2sccc2n2c(CCC(=O)NCc3ccccc3Cl)nnc12,inactive
7,COCCCNC(=O)CNC(=O)c1nn(-c2ccc(OC)cc2)c(=O)c2ccccc12,inactive
8,COc1ccccc1NC(=O)CCCc1c[nH]c2ccccc12,inactive
9,Cn1cccc1C(=O)N1CCc2ccccc2C1,inactive
10,CCOC(=O)CC1C(=O)NCCN1C(=O)COc1ccc(Br)cc1C (centres undefined),inactive
11,Cc1ccc(NC(=O)Cn2nc(C)c3ccccc3c2=O)c(C)c1,inactive
12,CCc1nnc(NC(=O)c2cccs2)s1,inactive
13,CC(C)(C)CN1CCNC(=O)C1CC(=O)NC1Cc2ccccc2C1 (centres undefined),inactive
14,O=C1Nc2cc(Cl)c(Cl)cc2N(O)N1c1ccccc1Cl,inactive
15,COc1ccc(Br)cc1CN(C)C(=O)C1CC(=O)N(C2CCCC2)C1 (centres undefined),23.1 µM (active)
16,COc1ccc(-c2csc(Cc3nc(O)cs3)n2)cc1,14.6 µM (active)
17,CCn1ncc(C2=NOC(C(=O)N3CCN(c4ccccc4)CC3)C2)c1C (centres undefined),inactive
18,CC1CCCCC1NC(=O)COC(=O)Cc1ccc(Cl)cc1 (centres undefined),inactive
19,CC1=NNC(=O)C1Cc1c(Cl)cccc1Cl (centres undefined),inactive
20,Cn1c(CNC(=O)C(C)(C)C)nc2ccccc21,inactive
21,Cc1cccc(NC(=O)c2cccc(C(F)(F)F)c2)c1,inactive
22,CC(C)C(=O)N1CCN(CCN=CC2=C(O)CC(c3ccco3)CC2=O)CC1 (centres undefined),inactive
23,CCCCCCC1(C)NC(c2ccc3c(c2)OCO3)=CC(c2ccccc2O)N1 (centres undefined),15.8 µM (active)
24,COc1ccc(-c2ccc(Nc3ccc(S(=O)(=O)N4CCCC4)cc3)nn2)cc1OC,18.4 µM (active)
25,Cc1cc(C)c(C#N)c(SCC(=O)Nc2ccccc2)n1,inactive
26,CCN(c1ccccc1)S(=O)(=O)c1ccc(OCC(=O)N2CCCC2)cc1,inactive

row,Compound,Potency
1,CCNC(=O)c1c(O)c2cccc3c2n(c1=O)CC3,23.1 µM (active)
2,O=C(NCc1ccc(Cl)c(Cl)c1)c1cccnc1,inactive
3,CNc1[nH]ncc1[N+](=O)[O-],inactive
4,CCc1cccc(NC(=O)COC(=O)c2cc(=O)c3ccccc3o2)c1,inactive
5,CC(C)Cc1nnc(NC(=O)CN2C(=O)NC3(CCCCC3)C2=O)s1,inactive
6,Cc1ccc(CNC(=O)CCNS(=O)(=O)c2ccc3c(c2)oc(=O)n3C)cc1,inactive
7,CC(C)(C)OC(=O)N(Cc1ccccc1)Cc1ccc(OCc2cccc(NC(=O)c3ccccc3)c2)cc1,18.4 µM (active)
8,O=C(c1cccc(Br)c1)N1CCN(C2=NS(=O)(=O)c3ccccc32)CC1,inactive
9,O=C(CSc1nc2[nH]c(=O)[nH]c(=O)c2s1)Nc1cccc(F)c1,inactive
10,CSc1ccc(/C=N\NC(=O)CC(=O)NC(C)C)cc1,inactive
11,Cn1cnc2c1c(=O)n(Cc1ccccc1C#N)c(=O)n2C,inactive
12,Cn1c(SCC(=O)Nc2nccs2)nnc1-c1cccnc1,inactive
13,CNc1nc(SC)nc(N(C#N)CC(=O)OC)n1,inactive
14,CCN(CC(=O)Nc1cc(Cl)ccc1C)C(=O)Cn1c(=O)cnc2ccccc21,inactive
15,CCc1nc(C)ccc1OCC(=O)N(CC)CC,inactive
16,Cc1cc(-c2ccnc(-n3ncc(C(=O)NCCc4ccncc4)c3C)n2)c(C)s1,inactive
17,COc1ccccc1CNc1nc(Nc2ccccc2Cl)c2sccc2n1,7.31 µM (active)
18,O=C(O)C1=C(C(=O)O)C2CCC1C2,inactive
19,Cc1ccc(Sc2ccc(NC(=O)c3ccc(F)cc3)cc2C#N)cc1,11.6 µM (active)
20,CCOc1ccccc1NC(=O)CCn1cnnn1,inactive
21,COc1ccc(S(=O)(=O)NCC(=O)NC2CC2)cc1OC,inactive
22,C[C@@H](NC(=O)OC(C)(C)C)c1nnc(S(=O)(=O)Cc2ccccc2)o1,1.03 µM (active)
23,O=C(CCC(=O)OCc1ccc(Cl)cc1)Nc1ccccc1,inactive
24,CCCC(NC(=O)c1ccco1)c1nc2ccccc2[nH]1 (centres undefined),inactive
25,C=CCOc1ccccc1NC(=O)CN1C(=O)CNC1=O,inactive
26,Cc1oc2c(c1C(=O)N1CCOCC1)C(=O)c1ccccc1C2=O,2.59 µM (active)

row,Compound,Potency
1,O=C(NC(=S)Nc1ccc(S(=O)(=O)Nc2ncccn2)cc1)c1cccc(Br)c1,inactive
2,CSc1n[nH]c(-c2ccco2)n1,inactive
3,CC(=O)c1ccc(Nc2nc(C(N)c3ccccc3Cl)cs2)cc1 (centres undefined),11.6 µM (active)
4,COc1c(C=O)c(CCN(C)C(=O)c2ccc(F)cc2)cc2c1OCO2,inactive
5,O=C(COC(=O)c1ccccc1OCCOc1ccccc1)Nc1cccc(Br)c1,inactive
6,O=[N+]([O-])c1cc(S(=O)(=O)Nc2cccc(Cl)c2)ccc1N=Nc1c(O)[nH]c2ccccc12,25.9 µM (active)
7,O=C(CN1CCN(S(=O)(=O)/C=C/c2ccccc2)CC1)Nc1ccc(N2CCOCC2)cc1,inactive
8,Cc1ccc(S(=O)(=O)NCC(=O)N2CCN(c3ccccn3)CC2)cc1,inactive
9,CC(=O)NC1C(Oc2ccc(C)cc2)OC2COC(c3ccco3)OC2C1O (centres undefined),inactive
10,CC1Cc2ccccc2N1S(=O)(=O)c1c(N)n(C)c(=O)n(C)c1=O (centres undefined),inactive
11,O=C1c2ccccc2S(=O)(=O)c2cc(N3CCN(c4ccccn4)CC3)ccc21,inactive
12,CCn1ccnc1CN(C)C(=O)c1cc(COc2ccc(Cl)cc2OC)on1,inactive
13,O=C(NCc1ccc2c(c1)OCO2)C(=O)NCC1OCCN1S(=O)(=O)c1ccc(F)cc1 (centres undefined),inactive
14,COc1ccc(-c2sc3ccc(OC)cc3c2C#Cc2ccccn2)cc1,18.4 µM (active)
15,CC(Cc1cccs1)NC(=O)NC1CCCCC1 (centres undefined),inactive
16,CCOc1ccc(C(C)C)cc1S(=O)(=O)n1nc(C)cc1C,13 µM (active)
17,O=c1c2cc([N+](=O)[O-])ccc2nc2n1CCC2,inactive
18,O=C(O)C(CCc1ccccn1)c1ccccc1 (centres undefined),inactive
19,CCN(CC)C(=O)C1=C(C)N(Cc2ccc(C(C)(C)C)cc2)C(=O)C(CC(=O)NCc2cccc3ccccc23)C1 (centres undefined),16.4 µM (active)
20,CCOC(=O)CNC(=O)CN1C(=O)CCSc2ccccc21,inactive
21,CC(NC(=O)c1ccco1)c1ccc2c(c1)OCO2 (centres undefined),inactive
22,CCOc1cccc(-c2nnc(SCC(=O)NC3CC3)n2C)c1,inactive
23,COc1cc(/C=C2\CCCc3c2nc2ccccc2c3C(=O)O)cc(Cl)c1O,inactive
24,O=C(ON=C1CCN(S(=O)(=O)c2ccccc2)CC1)c1ccc(Cl)cc1,inactive
25,COc1cc(C(=O)N2C(=O)c3cccc(N)c3C2=O)cc(OC)c1OC,inactive
26,COc1cc(C2C(C#N)=C(C)NC3=C2C(=O)CC(C)(C)C3)ccc1O (centres undefined),inactive

row,Compound,Potency
1,COCCn1c(C)cc(C(=O)COC(=O)/C=C/c2cccc(OC)c2)c1C,inactive
2,CCCNC(=O)CCn1cc(-c2ccc(OC)cc2)nc1CCN,inactive
3,CN(C)S(=O)(=O)c1ccc(C(=O)N(Cc2cccnc2)c2nc3c(F)cc(F)cc3s2)cc1,inactive
4,CC(/C=C/c1ccccc1)=N\NC(=O)C1CC1(C)c1ccccc1 (centres undefined),18.4 µM (active)
5,O=C(Nc1cccc(F)c1)N1CC2(CCN(C(=O)c3csnn3)CC2)C1,inactive
6,CCn1c(Cc2cccs2)nnc1SCC(=O)c1ccc(C)cc1,14.1 µM (active)
7,Cn1c(=O)c2[nH]c(NCC3CCCO3)nc2n(-c2ccccc2)c1=O (centres undefined),inactive
8,Cc1ccc(NC(=O)Cc2ccc(NC(=O)N3CCCCc4ccccc43)cc2)cc1,23.1 µM (active)
9,O=C1O/C(=C\c2ccc(O)cc2)C(O)=C1c1ccc(O)cc1,inactive
10,CCCCN(C)C(=O)C1CCN(Cc2ccccn2)CC1,inactive
11,CCOC(=O)c1ccc2c(c1)nc(SCC(=O)NC(C)C)n2CC,inactive
12,CC(C)C(=O)NCc1cc(-c2ccc(Cl)cc2)no1,inactive
13,CCN(CC)CCn1c(=S)[nH]c2ncccc2c1=O,inactive
14,Cc1nnc2sc(-c3ccco3)nn12,inactive
15,CCOc1ccc(CN(C)C(=O)c2ccc(=O)[nH]c2)cc1,inactive
16,CCOc1ccc(N2CC(c3nc4ccccc4n3CCOc3ccc(OC)cc3)CC2=O)cc1 (centres undefined),23.1 µM (active)
17,CC(NC(=O)CC1SC(N)=NC1=O)c1ccccc1 (centres undefined),inactive
18,CCCOc1ccc(N2CC(C(=O)Nc3ccccn3)CC2=O)cc1 (centres undefined),inactive
19,C[C@@H]1CC[C@]2(O[C@@H](CCO)C[C@H](O)[C@H]2O)O1,inactive
20,CCOC(=O)C1=C(O)CSC1=Nc1cccc(Cl)c1,inactive
21,CCOC(=O)CCc1c(C)c2ccc(OCc3nn[nH]n3)c(C)c2oc1=O,inactive
22,CC(=O)Nc1cc2ccc(OC(C)=O)cc2oc1=O,inactive
23,O=C(CN1C(=O)CCn2nc(-c3ccccc3)cc21)NCc1ccccc1,inactive
24,Cc1ccc2nc(COc3ccccc3NC(=O)Nc3ccc(F)c(Cl)c3)cc(=O)n2c1,14.6 µM (active)
25,Cc1ccc(OCC(=O)N2CCN(S(=O)(=O)c3ccc(Cl)s3)CC2)cc1C,inactive
26,Cc1nnc(Nc2ccccc2F)s1,inactive

# From PubChem BioAssay AID686978 (National Center for Advancing Translational Sciences (NCATS), 2013)
